HttQ103 aggreg: inhibitors of mutant huntingtin aggregate formation in PC12 cells. AID 1688. hit rate 1.1% among 220,000. Potency, µM (doses to about 46.1 µM), inactives show at the highest dose activity change, negative = inhibition, most hits filed as inhibitors. PC12 HttQ103-GFP aggregates, Acumen cytometry, 40 h; also: % is scaled to controls: 0 for no effect and ±100 for the full control effect; nearly all actives have a fitted effect of over 60% in size
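Quantitative HTS on tebufenozide-induced (100 nM) PC12 cells stably expressing polyQ103 Huntingtin exon 1–GFP. Reduction of bright GFP aggregates, detected by laser scanning cytometry after lysis, identified actives across the titration.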
ALDH1A1 block: ALDH1A1 (human) enzyme inhibition; Purified ALDH1A1, NADH fluorescence, propionaldehyde substrate; Potency, µM (top dose mostly 75.3 µM), without a hit: top-dose activity, negative = inhibition, most hits filed as inhibitors; hit rate 7.3% among 220,000; AID 1030; active = well fitted inhibition curve with a large enough effect, not every such curve was filed as active; inconclusive = small, poorly fitted or top-dose-only effect, or another doubt; inactive = no such curve, though single readings can be large or run the other way;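 also: plate controls were no enzyme wells and a reference inhibitor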
Target sequence (P00352 whole entry, looked up): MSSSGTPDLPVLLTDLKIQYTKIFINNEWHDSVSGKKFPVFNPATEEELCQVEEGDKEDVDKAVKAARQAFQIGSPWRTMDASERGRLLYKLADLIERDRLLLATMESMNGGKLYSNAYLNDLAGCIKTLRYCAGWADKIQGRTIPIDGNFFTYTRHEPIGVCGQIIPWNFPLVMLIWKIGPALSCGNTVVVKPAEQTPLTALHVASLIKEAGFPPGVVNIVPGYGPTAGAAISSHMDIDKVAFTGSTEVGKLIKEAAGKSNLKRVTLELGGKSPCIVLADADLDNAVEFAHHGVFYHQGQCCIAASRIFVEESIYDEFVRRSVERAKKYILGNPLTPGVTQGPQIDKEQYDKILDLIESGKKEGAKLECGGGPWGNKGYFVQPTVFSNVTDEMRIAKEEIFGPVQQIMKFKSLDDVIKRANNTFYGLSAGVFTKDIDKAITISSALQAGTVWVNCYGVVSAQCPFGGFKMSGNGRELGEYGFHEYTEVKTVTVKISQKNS
HTT cytoprotect: cytoprotection in Huntington HTT-Q103 PC12 cell model; PC12 HTT-Q103 induced, cytoprotection, ATP luminescence, 40 h; Potency, µM (series often up to 56.4 µM), for the others: cytoprotection (ATP increase), hits mostly activators; hit rate 0.14% among 230,000; AID 1471; also: % of control where 0% means no effect; nearly all actives have a fitted effect of over 45% in size
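PC12 cells with ecdysone-inducible HTT exon 1 Q103-GFP, induced with 100 nM tebufenozide and co-treated with library compounds in a dose series (1536-well, 1500 cells/well). Cytoprotection read as ATP content by ATPlite luminescence.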
KinaseGlo FLuc: blocks Kinase-Glo luciferase, a counter-screen artifact; Q27757; Kinase-Glo luciferase, ATP luminescence, 8 min; Potency, µM (series often up to 38.3 µM), inactives show at the top dose activity change, negative = inhibition, actives largely listed as inhibitors; hit rate 0.28% among 200,000; AID 1379; also: % is scaled to controls: 0 for no effect and ±100 for the full control effect; nearly all actives have a fitted effect of over 60% in size
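Recombinant Kinase-Glo luciferase, 10 uM ATP (linear range), luciferin; imidazole pH 7.2 / KCl / MgCl2 / Tween / BSA buffer; 8 min RT; luminescence.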
Lamin A splicing: changes lamin A minigene splicing in HeLa cells. hit rate 0.01% among 200,000. Potency, µM (doses to about 46.1 µM), for the others: top-dose ratio change, negative = inhibition, usual class: inhibitors. AID 1487. HeLa LMNA splicing GFP/RFP minigene ratio, 48 h; active = well fitted inhibition curve with a large enough effect in the signal ratio, with a control signal flat, not every such curve was filed as active; inconclusive = small, poorly fitted or top-dose-only effect, or effect the other way, or a change in a side signal; the % refers to the signal ratio; also: % is scaled to controls: 0 for no effect and ±100 for the full control effect
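S3 HeLa cells stably expressing lamin A-EGFP splicing minigene plus DsRed2, 600 cells/well, 48 h compound exposure at 37C. Laser-scanning cytometry; analysed as GFP (500-530 nm)/RFP (575-640 nm) total intensity ratio; 0.5% DMSO vehicle.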
HPGD inh: HPGD (human) dehydrogenase inhibition; AID 894; P15428; Potency, µM, inactives show top-dose activity change, negative = inhibition, most hits filed as inhibitors; hit rate 4.3% among 150,000; purified HPGD, NADH fluorescence kinetic, PGE2 substrate; active = well fitted inhibition curve with a large enough effect, not every such curve was filed as active; inconclusive = small, poorly fitted or top-dose-only effect, or another doubt; inactive = no such curve, though single readings can be large or run the other way; also: % is scaled to controls: 0 for no effect and ±100 for the full control effect
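20 nM HPGD preincubated 15 min at room temperature with compound in 50 mM Tris-HCl pH 8, 0.01% Tween 20. Started with 1 mM NAD+ and 30 uM prostaglandin E2; NADH fluorescence (360/450 nm) read 5 times over 30-s intervals, last minus first.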
* marks the source's active call; other numbers are inactive results; [ ] = another dose, or the depositor's remark. The list is not random: actives were taken first. Their share in the collection is about 9%. Unless noted, calls follow the shape of the dose curve; as a rule, active = well fitted curve in the direction sought with a large enough effect; inconclusive = small, poorly fitted or top-dose-only effect, or another doubt; inactive = no such curve, though single readings can be large; an effect the other way counts as inactive or inconclusive. Potency is read from the fitted curve at half-maximal effect.

Screening O=C(Nc1ccc(O)cc1)c1cccc(Oc2ccc([N+](=O)[O-])cc2)c1 returned HttQ103 aggreg -5.1%[9.22 µM], ALDH1A1 block -9.1%, HTT cytoprotect 1.1%[10 µM] and KinaseGlo FLuc 0.4%.
For CCN(Cc1ccccc1)S(=O)(=O)c1ccc(S(=O)(=O)N(Cc2ccccn2)Cc2ccco2)cc1 the results were HttQ103 aggreg -9.0%, ALDH1A1 block 13.2%, HTT cytoprotect -13.9%, KinaseGlo FLuc -3.8%, Lamin A splicing 8.1% and HPGD inh -5.2%.
COC(=O)C1=C(C)NC(=O)/C1=C\c1cc(C)n(-c2cc(C)cc(C)c2)c1C was read as HttQ103 aggreg -2.6%, ALDH1A1 block -12.8%, HTT cytoprotect -20.3%, KinaseGlo FLuc 16.6%, Lamin A splicing -1.3% and HPGD inh -6.2%.
For Cc1ccc(-c2csc3ncnc(Oc4ccc5c(C)cc(=O)oc5c4)c23)cc1 the results were HttQ103 aggreg -2.0%, ALDH1A1 block -1.0%, KinaseGlo FLuc -0.5%, Lamin A splicing inconclusive and HPGD inh inconclusive.
For COc1ccc(C2NC(=S)NC(C)=C2C(=O)Nc2ccccn2)cc1 (stereo not given) the results were HttQ103 aggreg -3.4%[9.22 µM], ALDH1A1 block 14.1µM*, HTT cytoprotect 5.5%[10 µM], KinaseGlo FLuc -0.9% and Lamin A splicing 16.3%[46 µM].
CN1CCN(C(=S)Nc2ccc([N+](=O)[O-])cc2)CC1 was read as HttQ103 aggreg -4.5%, ALDH1A1 block -2.4%, HTT cytoprotect -17.8%, KinaseGlo FLuc -2.7%, Lamin A splicing 9.6%[0.0737 µM] and HPGD inh -9.7%.
For NN/C(=C\[N+](=O)[O-])Nc1ccc(Cl)cc1 the results were HttQ103 aggreg -0.4%[9.22 µM], ALDH1A1 block 28.2µM*, HTT cytoprotect inconclusive, KinaseGlo FLuc 5.7% and Lamin A splicing inconclusive.
For Cc1ccccc1C(=O)NCc1nnc(SCC(=O)N2CCN(c3ccccc3)CC2)n1C the results were HttQ103 aggreg 7.2%, ALDH1A1 block 10µM*, HTT cytoprotect -2.1%, KinaseGlo FLuc -0.9%, Lamin A splicing -7.2% and HPGD inh -0.2%.
`Cn1cccc1/C=N/n1c(-c2ccccc2)n[nH]c1=S` gave HttQ103 aggreg -5.4%, ALDH1A1 block -13.7%, HTT cytoprotect -14.1%, KinaseGlo FLuc -2.3%, Lamin A splicing 14.7%[0.0737 µM] and HPGD inh 14.1µM*.
For CC1=NN(c2ccc(C)c(C)c2)C(=O)/C1=C\C=C\c1ccc([N+](=O)[O-])o1 the results were HttQ103 aggreg -3.8%, ALDH1A1 block 8.91µM*, HTT cytoprotect inconclusive and KinaseGlo FLuc -7.7%.
Screening N#C/C(=C\c1ccc(O)c(O)c1)C(=O)NCCCc1ccccc1 returned HttQ103 aggreg -26.0%, ALDH1A1 block inconclusive, HTT cytoprotect -7.4%, KinaseGlo FLuc 1.9%, Lamin A splicing inconclusive and HPGD inh 31.6µM*.
For COc1ccccc1NC(=S)N(CCCN1CCOCC1)Cc1cn(C)c2ccccc12 the results were HttQ103 aggreg inconclusive, ALDH1A1 block 9.0%, HTT cytoprotect 12.5%[10 µM], KinaseGlo FLuc 0.7%, Lamin A splicing inconclusive and HPGD inh -15.3%.
Screening Nc1nnc(Cc2ccccc2)s1 returned HttQ103 aggreg 9.9%[9.22 µM], ALDH1A1 block 11.2µM*, HTT cytoprotect -9.8%, KinaseGlo FLuc 4.5%, Lamin A splicing 22.8% and HPGD inh -9.1%.
Screening O=C(CSc1ccc(-c2cccnc2)nn1)c1ccc([N+](=O)[O-])cc1 returned HttQ103 aggreg -13.4%, ALDH1A1 block inconclusive, HTT cytoprotect -40.8% and KinaseGlo FLuc 0.6%.
For OCCOCCOc1cccc2[nH]ccc12 the results were HttQ103 aggreg -2.2%, ALDH1A1 block 12.7%, HTT cytoprotect inconclusive, KinaseGlo FLuc 2.4% and Lamin A splicing -24.9%[46 µM].
`O=c1[nH]nc(SCCS(=O)(=O)c2ccc(F)cc2)n1-c1ccccc1` gave HttQ103 aggreg 0.6%[9.22 µM], ALDH1A1 block 2.82µM* and HTT cytoprotect 15.4%[10 µM].
